Out of some 300,000 compounds screened, about 2,300 (0.77%) were called active. For the sample, actives were picked, then their nearest neighbours and some compounds at random. Unmarked numbers belong to inactive results.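 The calls were made as follows: active = more than half of replicate wells show activity change below -50%, luminescence cut by over half; inconclusive = some wells, but at most half, below -50%; inactive = no replicate well below -50%.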

The experiment can be described thus: HSF1 inhibitors in luciferase reporter cells, primary screen, cell-based, NIH3T3, luminescence (AID 2098).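 Also: luciferase reports HSF-1 transcriptional activity via heat shock element; 0% = median of DMSO wells and -100% = zero luminescence signal.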 Particulars: NIH3T3-HGL HSE-luciferase, MG132-induced, luminescence 8 h; active compounds read low; screened at 7.5 µM (by protocol). In general terms: A reporter such as luciferase makes a cellular process visible.
Turning to `C=CCn1c(C)cc(C(=O)CN2C(=O)c3ccccc3C2=O)c1C`, the activity change, negative = inhibition was 8.2%.
Turning to `CCN(CC(=O)Nc1ccc(NC(C)=O)cc1)C(=O)C1CC(=O)N(Cc2ccc(C)cc2)C1` (centres undefined), the activity change, negative = inhibition is -0.586%.
With `CCOc1ccc(S(=O)(=O)NCCC(=O)N2CCCCCCC2)cc1`, the activity change, negative = inhibition is 1.97%.
`Cc1ccc(S(=O)(=O)NC(C)C(=O)NCc2ccc(Cl)cc2)cc1` (centres undefined): the activity change, negative = inhibition is -3.78%.
In the case of `CC(C)(C)Oc1ccccc1Nc1nc(NCCO)nc(N2CCCC2)n1`, the activity change, negative = inhibition was -2.91%.
To `C/C(=N\NC(=O)CC(C)C)c1c(C(F)(F)F)[nH]n(-c2nc3ccccc3s2)c1=O` belongs -6.15%; to `COc1ccc2c(c1)CCNC2Cc1ccc(OC)c(O)c1` (centres undefined), 0.52%; to `COC(=O)c1ccc(NS(=O)(=O)c2cc3c4c(c2)C(C)C(=O)N4CCC3)cc1` (centres undefined), -0.43%.
To `C#CCNC(=O)[C@H](Cc1ccc(C(=O)c2ccccc2)cc1)NC(=O)OC(C)(C)C` belongs 5.42%.
The result for `CCn1ccnc1CN(C)C(=O)c1cc(COc2ccc(Cl)cc2OC)on1` reads -51.9% (active).
Consider `O=C(COc1ccccc1)Nc1cc2c3c(c1)CC(=O)N3CCC2`, for which the activity change, negative = inhibition was 2.82%.
To `O=C(OCC1OC(Oc2ccc(O)cc2)C(O)C(O)C1O)c1ccccc1` (centres undefined) belongs -1.79%; to `COc1ccccc1Cc1nc(-c2ccc(C)cc2)no1`, 12%; to `O=S(=O)(NCc1ccccn1)c1ccc(F)cc1`, -83.2% (active).
To `O=C(CN1CCOCC1)Nc1cccc([N+](=O)[O-])c1` belongs 6.69%; to `Cc1cc(C(=O)CCl)c(C)n1CC1COc2ccccc2O1` (centres undefined), 19.5%; to `COc1ccccc1OCCCC(=O)Nc1ccc2c(c1)OCCO2`, 1.02%.
To `Cc1cc(C(=O)CCC(=O)NNC(=O)c2ccccc2O)c(C)s1` belongs 1.38%; to `CSC1=N/C(=C\C=C\c2cccs2)C(=O)S1`, -67.1% (active); to `Cc1csc(SCC(=O)Nc2sccc2C#N)n1`, 9.14%.
In the case of `O=C(NC1CCCCC1)c1ccc(-c2ccc(Cl)cc2)o1`, the activity change, negative = inhibition is 43.4%.
The result for `CCCCn1c(N)c(N(CCOC)C(=O)c2sc3ccccc3c2Cl)c(=O)[nH]c1=O` reads -1.16%; that for `C=CCSc1nnc2c(n1)-c1cccc3cccc-2c13`, 3.46%; that for `COc1ccc(-n2nnnc2-c2nc3ccccc3s2)cc1`, -65.3% (active).
As for `CN(C(=O)c1cc2c(=O)n3ccccc3nc2s1)C1CCCCC1`, the activity change, negative = inhibition was 23.2%.
To `NS(=O)(=O)c1ccc(CCNc2nc(C(F)(F)F)nc3ccccc23)cc1` belongs -2.88%; to `COc1ccc(S(=O)(=O)N2CCCC2CNC(=O)C(=O)NC2CC2)cc1` (centres undefined), -3.82%.
To `O=C(NC1CCCCC1)c1ccc(CNc2c(N3CCOCC3)c(=O)c2=O)cc1` belongs -0.199%.
Regarding `OCCCNc1nccc(-c2cc(Nc3cccc(Cl)c3)ncn2)n1`, the activity change, negative = inhibition was -63.5% (active).
With `N/C(=N\OC(=O)CCC1CCCCC1)c1ccccn1`, the activity change, negative = inhibition was 17.7%.
To `CCCCn1c(N)c(N(CC)C(=O)c2ccc(N(C)S(=O)(=O)c3ccc(C)cc3)cc2)c(=O)[nH]c1=O` belongs -4.56%; to `O=C(Nc1ccc(C(=O)O)c(O)c1)c1ccccc1`, 2.77%.
To `O=C(CCCN=C1NS(=O)(=O)c2ccccc21)OCC(=O)c1ccc(F)c(F)c1` belongs -2.57%; to `COC(=O)CCCC1=CC2=CC(=O)C(C)(OC(=O)c3cccs3)C(=O)C2=CN1c1cccc(C#N)c1` (centres undefined), 0.873%.
For the compound `O=C(c1ccc(Cl)cc1)c1ccc(OCC(O)CN2CCCCC2)cc1` (centres undefined), the activity change, negative = inhibition is -7.88%.
The result for `O=C(COC(=O)Cc1c[nH]c2ccccc12)NCCc1ccccc1` reads -4.81%.
With `COc1ccccc1C(=O)NC(=O)COC(=O)c1ccco1`, the activity change, negative = inhibition is -2.8%.
To `Cc1ccc(C)c(N2CCN(C(=O)CCCCCn3c(=S)[nH]c4ccc(N5CCOCC5)cc4c3=O)CC2)c1` belongs -73.3% (active); to `O=C(COC(=O)Cc1ccccc1F)NNC(=O)c1ccc(Cl)cc1`, -1.7%; to `N#CCCN(C(=O)COC(=O)c1ccc(S(=O)(=O)N2CCCCCC2)cc1)c1ccccc1`, 0.525%.
The result for `NS(=O)(=O)c1ccc(CCNC(=O)CN2C(=O)c3ccccc3S2(=O)=O)cc1` reads -3.35%; that for `COC(=O)CCCC1=CC2=C(c3ccccc3)C(=O)C(C)(OC(=O)C3CCCC3)C(=O)C2=CN1c1ccc(OC)cc1` (centres undefined), -88.7% (active).
The result for `CCC1Nc2ncnc(N3CCN(c4ccccc4)CC3)c2N(Cc2ccc(Cl)cc2)C1=O` (centres undefined) reads 11.2%; that for `O=C(COc1ccccc1Cl)Nc1ccccc1C(=O)NC1CC1`, 6.98%.
Turning to `CCOC(=O)c1ccc(NC(=S)N2CCCC2)cc1`, the activity change, negative = inhibition is 19%.
On to `CCCc1nc(-c2ccccc2O)n(-c2ccccc2)n1`, for which the activity change, negative = inhibition is -81.9% (active).
In the case of `CCOc1ccccc1NS(=O)(=O)c1c[nH]c(C(=O)OC)c1`, the activity change, negative = inhibition is -51.6% (active).
To `Cc1ccc(S(=O)(=O)NCCC(=O)OCC(=O)N(C)c2ccccc2)cc1` belongs 7.6%.
To `COc1ccccc1C(=O)NC(CCSC)C(=O)N1CCN(C/C=C/c2ccccc2)CC1` (centres undefined) belongs 6.22%; to `COc1ccc(C(C)NC(=S)NC2CCCCC2)cc1OC` (centres undefined), -74.6% (active); to `COc1cc(C2C(C(=O)c3cccs3)=C(O)C(=O)N2CCN2CCOCC2)ccc1OCCC(C)C` (centres undefined), -1.71%.
The result for `Nc1cccnc1Sc1ccccc1` reads -0.323%; that for `COC(=O)c1nc(NC(=O)c2ccc(F)cc2)n[nH]1`, 3%.
`COc1ccccc1C(=O)NC(=S)Nc1ccccc1N1CCCCC1`: the activity change, negative = inhibition is -53.8% (active).
The result for `COc1ccc(/C=N/NC(=O)c2ccccc2)cc1OS(=O)(=O)c1ccccc1` reads 4.64%; that for `Cc1ccnc(NS(=O)(=O)c2ccc(NC(=O)c3ccc(S(=O)(=O)N(C)C)cc3)cc2)n1`, 1.75%; that for `O=C(Nc1cccc(-c2cccc(Cl)c2)c1)C1CCN(C2CCC2)CC1`, -1.45%.
To `COc1ccc(Cn2c(=O)sc3ccccc32)cc1OC` belongs -4.6%; to `Cc1ccc(C(CNC(=O)Nc2ccccc2)N2CCN(C)CC2)cc1` (centres undefined), -9.11%.
With `CCc1ccc(C(CNc2nc(C(F)(F)F)nc3ccccc23)N(C)C)cc1` (centres undefined), the activity change, negative = inhibition is -82% (active).
The result for `COC(=O)c1ccc(COC(=O)C2CCN(S(=O)(=O)c3c(Cl)cccc3Cl)CC2)o1` reads 5.96%.
To `CCc1c(C)nc(N2CCN(Cc3ccccc3)CC2)[nH]c1=O` belongs -0.365%; to `O=C(O)c1cccc(NC(=O)c2cc(-c3cccc(Cl)c3)nc3ccccc23)c1`, -10.6%; to `C=C(C)C(=O)O[C@H]1C/C(C)=C\C(=O)/C=C(\C)[C@H](O)[C@@H]2OC(=O)C(=C)[C@@H]21`, -73.5% (active).
The result for `O=C(COC(=O)c1cnccn1)Nc1ccc(Cl)cc1C(F)(F)F` reads -5.67%; that for `CSc1ccc(S(=O)(=O)NCC(=O)OCC(=O)NC2(C#N)CCCCC2)cc1[N+](=O)[O-]`, 4.69%.
Take `COc1ccc(C2=NOC(Cn3nc(C(=O)NCc4ccc5c(c4)OCO5)cc3-c3ccccc3)C2)cc1` (centres undefined): the activity change, negative = inhibition was 2.18%.
To `CCN(CC)c1ccc(NC(=O)c2ccc(=O)[nH]c2)cc1S(=O)(=O)Nc1ccc(OC)cc1` belongs 2.04%.
Turning to `OCCCNc1nc(-c2ccccc2)c2cc(Cl)ccc2n1`, the activity change, negative = inhibition was -1.41%.
To `CCOc1ccc2nc(NC(=O)c3cc([N+](=O)[O-])ccc3N3CCOCC3)sc2c1` belongs -61.5% (active); to `Cc1ccc2nc(SCC(=O)N3CC(C)OC(C)C3)nc(=O)n2c1` (centres undefined), 3.03%; to `O=S(=O)(/C=C/c1ccccc1)N1CCNCC1`, 0.181%.
As for `COc1ccc(C(=O)Nc2ccccc2C(=O)N/N=C/c2ccc(O)c(OC)c2)cc1`, the activity change, negative = inhibition was -88.5% (active).
To `O=C(NCCS(=O)(=O)NCc1ccc(Cl)cc1)c1ccccc1` belongs 2.35%; to `O=C(CN(c1cc(C(F)(F)F)ccc1Cl)S(=O)(=O)c1ccccc1)NCc1cccnc1`, 6.77%.
To `COc1ccc(/C=C2\SC(=N)N(c3ccc(F)cc3)C2=O)cc1` belongs -0.809%.
Turning to `O=C(Cc1ccc(Br)cc1)NCCc1ccccc1`, the activity change, negative = inhibition was 3.74%.
To `CC1COc2ccccc2N1C(=O)c1ccc(F)cc1` (centres undefined) belongs -77.4% (active); to `CN(Cc1ccccc1F)C(=O)C(Cc1ccccc1)NC(=O)c1ccccc1` (centres undefined), 1.87%; to `COc1ccc(C)cc1NC(=O)CSc1nnc2ccc(-c3ccccn3)nn12`, -4.51%.
To `O=C(NCCc1ccco1)C(=O)NCCC1CCCCN1S(=O)(=O)c1ccccc1` (centres undefined) belongs 1.49%.
For `C=CCn1c(C)cc(C2=NNC(=NCC)SC2)c1C`, the activity change, negative = inhibition is -77.6% (active).
The result for `CCC(=O)N1c2ccccc2NC2=C(C(=O)CCC2)C1c1ccco1` (centres undefined) reads -0.999%; that for `CCN(CC)CCNC(=O)CCCCCn1c(=O)[nH]c2cc(C(=O)OC)ccc2c1=O`, -8.49%; that for `COc1ccccc1C(=O)NC(CCSC)C(=O)NNC(=O)c1ccccc1C` (centres undefined), -4.57%.
The result for `CCOC(=O)N1CCN(C(=S)Nc2ccc(C)cc2C)CC1` reads -68.8% (active); that for `O=C(NCC1(N2CCCCC2)CCCCC1)c1ccc(NS(=O)(=O)c2ccc(F)cc2)cc1`, -3.19%.
The result for `CC1(C)O[C@@H]2CC3C4C[C@H](F)C5=CC(=O)C=CC5(C)C4C(O)CC3(C)[C@]2(C(=O)CO)O1` (some centres undefined) reads -32.3%; that for `Cc1sc(NC(=O)c2ccc3ncsc3c2)c(C(N)=O)c1C`, 18.5%.

Values taken from PubChem BioAssay AID2098 (Broad Institute, 2009).
